From the supplement of paper PMC3724861 come the findings set out here.

The sample as a whole holds a higher share of hits than the screen did. How many sequences the whole screen found active is unknown.

The assay concerns T1, Caupolican (Caup) homeodomain DNA-binding domain.
T1 sequence: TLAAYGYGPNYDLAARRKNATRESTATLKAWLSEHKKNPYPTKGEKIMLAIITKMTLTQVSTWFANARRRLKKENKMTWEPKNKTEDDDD
Description: PBM E-score (8-mer, recovered from the published 9-mer minima) (E-score (dimensionless, -0.5 to 0.5)); Drosophila protein; higher = stronger relative binding preference, active = 0.31 or more. As for the experimental part:
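Protein binding microarray (PBM): in vitro transcribed/translated Caupolican (Caup) homeodomain DNA-binding domain (residues 214-303) applied at 100 nM to a universal 8-mer PBM array (Agilent AMADID 015681). The 8-mer enrichment score (E-score, range -0.5 to 0.5) was computed, and each 9-mer score is the minimum E-score of its two constituent 8-mers. The E-score is the same for a 9-mer and its reverse complement; 0.31 is the stated binding threshold.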
Take AAAGAGTA: the “PBM E-score” value was 0.0035 (inactive).

With GATATGAC, the “PBM E-score” value is 0.0792 (inactive).

Regarding AGTACCAG, the “PBM E-score” value is 0.0977 (inactive).

For the sequence CGTGTTAG, the “PBM E-score” value was 0.285 (inactive).

With GATGTAAA, the “PBM E-score” value is 0.305 (inactive).

On to AACGAGGA, for which the “PBM E-score” value is 0.0777 (inactive).

ACGTTCCG: the “PBM E-score” value is -0.0768 (inactive).

On to ACGTGTGG, for which the “PBM E-score” value is 0.0393 (inactive).

Take CAGATGTA: the “PBM E-score” value was 0.247 (inactive).

With AACTACAC, the “PBM E-score” value is 0.355 (active).

ATGCTGAC: the “PBM E-score” value was 0.119 (inactive).

Take CTTGTAGC: the “PBM E-score” value is 0.271 (inactive).

With AAATGTAA, the “PBM E-score” value is 0.277 (inactive).

Take CCCATAGG: the “PBM E-score” value is -0.163 (inactive).

For CACAAGAA, the “PBM E-score” value is 0.0855 (inactive).

Take AAAACATG: the “PBM E-score” value is 0.419 (active).

In the case of CGATATTC, the “PBM E-score” value is -0.0778 (inactive).

Take AATGTGTA: the “PBM E-score” value is 0.311 (active).

Take AGCCTGGG: the “PBM E-score” value was -0.123 (inactive).

On to GATGTTAC, for which the “PBM E-score” value was 0.295 (inactive).

Take AACACACG: the “PBM E-score” value was 0.248 (inactive).

Consider CACGGTCC, for which the “PBM E-score” value was -0.0957 (inactive).

As to CTCATGCA, the “PBM E-score” value was 0.042 (inactive).

Consider ATCATAAC, for which the “PBM E-score” value was 0.156 (inactive).

CTACAAGA: the “PBM E-score” value was 0.263 (inactive).

In the case of ATGACACA, the “PBM E-score” value was 0.259 (inactive).

Regarding ATTAAACA, the “PBM E-score” value was 0.271 (inactive).

CATGTAGC: the “PBM E-score” value is 0.332 (active).

With GATATACA, the “PBM E-score” value is 0.263 (inactive).

In the case of TCTTGCAA, the “PBM E-score” value was 0.0461 (inactive).

Consider AAGTAATA, for which the “PBM E-score” value is 0.134 (inactive).

Consider ACACGATA, for which the “PBM E-score” value is 0.322 (active).

GTGTCGCA: the “PBM E-score” value was 0.176 (inactive).

Turning to GACAAACA, the “PBM E-score” value was 0.312 (active).

With GGGTACAC, the “PBM E-score” value was 0.14 (inactive).

Regarding AGTTACCA, the “PBM E-score” value was 0.113 (inactive).

As for ACGCATAT, the “PBM E-score” value was 0.103 (inactive).

Consider CTCGTGAA, for which the “PBM E-score” value was 0.027 (inactive).

Regarding ACTGCGAA, the “PBM E-score” value was -0.0547 (inactive).

Regarding GATACAGA, the “PBM E-score” value was 0.164 (inactive).

In the case of TCCGCAAA, the “PBM E-score” value is -0.0879 (inactive).

ACACGACC: the “PBM E-score” value was 0.215 (inactive).

Regarding AACCATGC, the “PBM E-score” value was 0.0352 (inactive).

On to ATCATGCA, for which the “PBM E-score” value was 0.103 (inactive).

Regarding CTAGCGAG, the “PBM E-score” value is -0.138 (inactive).

In the case of CTCACAGC, the “PBM E-score” value is -0.124 (inactive).

Take ATGTGTTC: the “PBM E-score” value is 0.266 (inactive).

CGTGTAGA: the “PBM E-score” value is 0.29 (inactive).

For the sequence AACAACAG, the “PBM E-score” value is 0.243 (inactive).

GATATTGA: the “PBM E-score” value is 0.0675 (inactive).

In the case of ACCCGATC, the “PBM E-score” value was -0.0489 (inactive).

As to ATATTACA, the “PBM E-score” value was 0.35 (active).

Take ACGAAGTA: the “PBM E-score” value was 0.0633 (inactive).

For ACCTTGTG, the “PBM E-score” value was 0.0927 (inactive).

Take ACATGGAT: the “PBM E-score” value was 0.374 (active).

Regarding CGGGATCC, the “PBM E-score” value was -0.132 (inactive).

Regarding CCTCTGGA, the “PBM E-score” value is -0.169 (inactive).

Regarding TAATTAAA, the “PBM E-score” value is 0.191 (inactive).

As for GATAACAA, the “PBM E-score” value is 0.32 (active).

AAGGTCTC: the “PBM E-score” value was -0.0943 (inactive).

For GTTATACA, the “PBM E-score” value was 0.329 (active).

Regarding ACCCCATC, the “PBM E-score” value is -0.158 (inactive).

As to ACCTCAAA, the “PBM E-score” value is -0.032 (inactive).

With CCGGGAGC, the “PBM E-score” value is -0.282 (inactive).

For AACTACGT, the “PBM E-score” value is 0.151 (inactive).

In the case of CATCCCAC, the “PBM E-score” value is -0.133 (inactive).

As to CATGTACA, the “PBM E-score” value is 0.469 (active).

With ATGTCATC, the “PBM E-score” value is 0.306 (inactive).

Take GCTATGTA: the “PBM E-score” value is 0.271 (inactive).

For GGAGGGAA, the “PBM E-score” value was -0.186 (inactive).

For the sequence ACAATGTC, the “PBM E-score” value was 0.316 (active).
